Screens deposited in PubChem by National Center for Advancing Translational Sciences (NCATS).
Sampled rows, rich in hits. Any-hit rate of the full collection: about 9.4%.
Pf growth 96h = Primary qHTS for delayed death inhibitors of the malarial parasite plastid, 96 hour incubation. P. falciparum luciferase reporter growth, 96 h. Potency, µM (highest dose often 28.7 µM), for the others: top-dose activity change, negative = inhibition, hits mostly inhibitors. 320,000 tested, 6.9% active. AID 504834, 2011; further: on the % scale 0 is the no-effect control and ±100 the full control effect
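Luminescence readout: decreased luciferase signal marks inhibited growth of reporter-expressing P. falciparum in infected red cells (2% hematocrit, 0.05% parasitemia final), exposed to compound two generations (96 h, 37 C, 5% CO2).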
Pf growth 48h = Primary qHTS for delayed death inhibitors of the malarial parasite plastid, 48 hour incubation; Potency, µM (titrated, usually from 28.7 µM), inactives show top-dose activity change, negative = inhibition, actives largely listed as inhibitors; 310,000 tested, 5.9% active; AID 504832, 2011; P. falciparum luciferase growth in erythrocytes, 48 h; further: on the % scale 0 is the no-effect control and ±100 the full control effect
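First compound was added to culture medium, then infected red cells at 0.1% parasitemia and 2% hematocrit (final). After incubation at 37 C under 5% CO2, luciferase detection reagent was dispensed and light output recorded.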
AMA1-RON2 inh = qHTS for Inhibitors of AMA1-RON; Towards Development of Antimalarial Drug Lead: Primary Screen. 360,000 tested, 0.2% active. Potency, µM (highest dose often 58.2 µM), for inactives: top-dose activity change, negative = inhibition, actives largely listed as inhibitors. Plasmodium falciparum AMA1 (3D7) - RON2 peptide interaction. AlphaScreen AMA1-biotinylated RON2 peptide binding;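 further: 0% = vehicle wells and -100% = peptide control; nearly all actives have a fitted effect of over 45% in size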
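AMA1 (3D7) with his tag at 25 nM final met compounds first, then biotinylated RON2 peptide at 25 nM; detection used donor plus acceptor beads, 10 µg/mL apiece, read by AlphaScreen after 30 min at room temperature.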
SARS PLP yeast = qHTS of Yeast-based Assay for SARS-CoV PLP. S. cerevisiae expressing SARS-CoV PLpro, growth rescue. Potency, µM (titrated, usually from 32.9 µM), for inactives: top-dose activity, positive = growth rescue, most hits filed as activators. 330,000 tested, 0.19% active; calls by dose curve; further: 0% is about no effect; nearly all actives have a fitted effect of over 55% in size
Starred values were filed as active, the others as inactive; ? = inconclusive; / = no result given; [ ] = dose if it differs, or a comment. Unless noted, the call rests on the fitted dose curve; in most records, active means well fitted curve in the direction sought with a large enough effect; inconclusive means small, poorly fitted or top-dose-only effect, or another doubt; inactive means no such curve, though single readings can be large; an effect the other way counts as inactive or inconclusive. Potency means the concentration at half of the fitted maximal effect.

SMILES	Pf growth 96h	Pf growth 48h	AMA1-RON2 inh	SARS PLP yeast
COc1ccc(OC)c(S(=O)(=O)N2CCCCCC2)c1	4%[5.75 µM]	1%	2%	-1%
O=C(c1ccccc1Cc1ccccc1)N1CCN(S(=O)(=O)c2ccccc2[N+](=O)[O-])CC1	13µM*	?	-14%	-10%
O=C(Cn1cc2c(n1)CCCC2)NCc1ccccn1	34%	4%	134%	11%
COC(=O)CN1C(=O)S/C(=C/c2cc(C)n(C)c2C)C1=O	?	68%	-1%	4%
O=C(Cc1ccc(Br)cc1)NC1CCCc2ccccc21 (stereo unspecified)	-14%	-11%	7%	1%
COc1cccc(NC(=O)CCCCCN2C(=O)[C@@H]3Cc4ccccc4CN3C2=O)c1	12µM*	?	-9%	-3%
CC(=NCCCNC1CCCCC1)C1=C(O)CC(C)(C)CC1=O	1%	19%	1%	2%
CC(C)NS(=O)(=O)c1cc(C(=O)O)ccc1Cl	?	-5%	-5%	-4%
c1coc(CNc2ncnc3c2oc2ccccc23)c1	7%	21%	-3%	-12%
CCN1CCN(c2cc(C)c3cc(NC(=O)c4cccc(OC)c4)ccc3n2)CC1	2.1µM*	?	-8%	1%
N#Cc1nc(-c2ccccc2)oc1NCCCn1ccnc1	?	?	2%	-1%
Cc1ccc2nc(NC(=O)C3CCCN(S(=O)(=O)c4cccnc4)C3)sc2c1 (stereo unspecified)	8%	13µM*	-1%	4%
C=CCn1c(SCC(=O)NC2CCCC2)nc2sc(C)cc2c1=O	6.6µM*	-1%	-1%	3%
CCN1CCN(c2nc3ccccc3n3cnnc23)CC1	22%	22%	4%	1%
c1ccc(Oc2nc(N3CCOCC3)nc(N3CCOCC3)n2)cc1	-36%	/	-9%	0%
CCCN(CC(=O)Nc1ccccc1C)C(=O)/C=C/c1ccc(OCC)c(OC)c1	?	9.3µM*	22%	-1%
Cc1nn(CCCC(=O)NCCc2ccccc2)c(=O)c2nn(-c3ccccc3)c(C)c12	?	-19%	-7%	3%
Cc1ncc(CO)c(/C=N/N=C/c2ccccc2O)c1O	-8%	?	37%	-16%
CCn1c(COc2ccccc2C)nnc1SCC(=O)CC(=O)Nc1ccccc1	26%	10µM*	3%	2%
N#CCC(CNc1ncc(C(F)(F)F)cc1Cl)OC(=O)c1cccc([N+](=O)[O-])c1 (stereo unspecified)	4.7µM*	13µM*	13%	-17%
CCCCn1c(N)c(N(CCOC)C(=O)c2cc(-c3ccc(F)cc3)nc3ccccc23)c(=O)[nH]c1=O	?	?	-11%	0%
O=C(CNS(=O)(=O)c1cccs1)NCc1ccccc1	0%	?	16%	2%
CN(CC(=O)Nc1ccccc1Cl)C(=O)c1cccc(S(=O)(=O)N2CCN(Cc3ccccc3)CC2)c1	-12%	?	-3%	9%
Cc1nc2c(cc1NC(=O)c1ccccc1)nc(C)n2Cc1ccccc1	12µM*	-19%	-10%	4%
CCOC(=O)Cc1csc(NC(=O)CSc2nnc(C3CC3)n2C)n1	13µM*	2%	9%	-17%
SMILES	Pf growth 96h	Pf growth 48h	AMA1-RON2 inh	SARS PLP yeast
NC(=O)c1ccsc1NC(=O)c1nc(-c2ccccc2)n(-c2ccccc2)n1	7.4µM*	7.4µM*	40%	0%
CCn1c(=N)n(CC(O)COc2cccc(C)c2)c2ccccc21 (stereo unspecified)	?	?	-6%	?
COc1cc(/C=C2/CCC/C(=C\c3cc(O)c(OC)c(Cl)c3)C2=O)cc(Cl)c1O	0.13µM*	?	-24%	1%
Cc1cccc2c1c1ccc3c(c1n2C)C(=O)C=CC3=O	?	12µM*	-22%	1%
Cc1ccc(NC(=O)CSc2nc3nc(C)cc(C)c3c(=O)[nH]2)cc1	2.3µM*	28%	-8%	5%
COc1cccc(CNC(=O)CCCn2nc(C)c3c(C)n(-c4ccc(C)cc4)nc3c2=O)c1OC	?	?	11%	18%
Cc1cccc(COC[C@H](Cc2ccccc2)N2CCN(C(=O)c3ccc(C(F)(F)F)cc3)CCC2=O)c1	/	/	-9%	/
CCOC(=O)C(=CN=C(N)Nc1nc2ccccc2o1)C(=O)OCC	10µM*	-7%	63%	0%
CCc1nnc(NC(=O)Cc2ccc(S(=O)(=O)N3CCCCC3)cc2)s1	12µM*	12µM*	0%	0%
O=C1N(Cc2cccnc2)C[C@@H]2C[C@@H](c3ccc(-c4ccccc4)cc3)N3CCC[C@@]123	?	12µM*	-14%	1%
CN(C)c1cc[n+](Cc2c(Cl)cccc2Cl)cc1	0.37µM*	4.7µM*	2%	-19%
O=C(NC1CCCCCC1)c1ccc(CN2CCOCC2)cc1	10µM*	54%	-1%	-1%
COC(=O)c1cc(S(=O)(=O)Nc2cc(OC)cc(OC)c2)c[nH]1	?	8%	4%	-3%
Cc1ccccc1C(=O)Nc1cccc(NC(=O)c2ncn[nH]2)c1	-29%	8%	10%	3%
Cc1ccccc1Nc1nnc(SCC(=O)c2c(N)n(C)c(=O)n(C)c2=O)s1	?	5.2µM*	-20%	-1%
Cc1ccc(C)n1-c1ccc(C(=O)NC2CCN(Cc3ccccc3)CC2)cc1	12µM*	?	-5%	-3%
O=C(CSc1ncccn1)NCc1ccc(Cl)cc1	200%	121%	6%	-1%
O=C(c1cccs1)N1CCCC(c2nc3c(nnn3Cc3ccc(F)cc3)c(=O)[nH]2)C1 (stereo unspecified)	0%	?	11%	1%
O=C1CCc2cc(S(=O)(=O)N3CCC(C(=O)NC4CCCCCCC4)CC3)ccc2N1	-23%	/	-3%	-6%
Cc1ccccc1NC(=O)c1[nH]cnc1C(=O)NN	?	8%	12%	0%
CCOc1cc(S(=O)(=O)NCc2ccccc2)c(OCC)cc1-n1cnnn1	/	/	12%	/
OC(c1ccccc1)C1CN(Cc2ccccc2)CCC1(O)c1ccccc1 (stereo unspecified)	-2%	0.74µM*	-9%	1%
O=C(NCCCN1CCOCC1)c1onc(CSc2ccccc2)c1C(=O)NCCCN1CCOCC1	/	/	10%	/
COC(=O)[C@@]1(Cc2ccccc2)[C@H]2c3cc(C(=O)N4CCCC4)n(CCSCCO)c3C[C@H]2CN1C(=O)c1ccccc1	2.3µM*	1.7µM*	/	-15%
O=C(Nc1cccc(F)c1)c1ccc(-c2ccccc2C(F)(F)F)o1	15µM*	?	/	-43%
CCCCNC(=S)N/N=C/c1ccc(C)s1	1.7µM*	/	22%	?
CC(C)CN(CC(C)C)C(=O)CS(=O)(=O)Cc1ccccc1	-3%	4%	0%	6%
